Bioassay records deposited in PubChem by several laboratories.
PABP polyA inh = blocks human PABP binding to poly(A) RNA. AID 2014. inhibition, % at 35 µM. fluorescence polarization. 290,000 tested, 1% active. P11940;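 further: calls also rest on retests at 20 µM and on dose response follow-up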
PABP1 MLLE inh = inhibitors of microRNA-mediated deadenylation, human PABP1 MLLE binding; GST-MLLE / FITC-PAM2 fluorescence polarization; inhibition, % at 20 µM; 360,000 tested, 0.36% active; in the data active means inhibition above about 35%, passing the limit was not always enough;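 further: plate controls were DMSO wells with GST-MLLE for no effect and wells lacking GST-MLLE protein for full effect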
ALR inh = blocks human ALR sulfhydryl oxidase activity; P55789; purified ALR, DTT oxidation, H2O2 HRP-luminol luminescence; inhibition, % (no concentration beside the values); 290,000 tested, 3.8% active; AID 485317;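 active means mean replicate inhibition above about 79%, with every replicate also reaching it, limit read from the data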
Target sequence (P55789 whole entry, looked up): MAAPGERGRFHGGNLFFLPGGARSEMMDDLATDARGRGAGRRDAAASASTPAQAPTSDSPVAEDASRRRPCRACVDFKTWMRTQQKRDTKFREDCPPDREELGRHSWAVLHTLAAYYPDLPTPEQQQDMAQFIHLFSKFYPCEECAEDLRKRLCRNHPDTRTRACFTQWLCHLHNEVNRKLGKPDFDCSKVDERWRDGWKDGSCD
UBC9 SUMO inh = blocks human SUMOylation mediated by UBC9. HTRF SUMOylation assay, SAE1/SAE2 + UBC9, in vitro. 290,000 tested, 0.36% active. inhibition, % at 35 µM. P63279; in the data active means inhibition above about 50%, passing the limit was not always enough
Target sequence (P63279 whole entry, looked up): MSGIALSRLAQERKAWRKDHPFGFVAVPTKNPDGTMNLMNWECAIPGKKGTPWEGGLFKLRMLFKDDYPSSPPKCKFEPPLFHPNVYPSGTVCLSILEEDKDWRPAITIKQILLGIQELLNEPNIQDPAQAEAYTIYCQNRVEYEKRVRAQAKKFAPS
eIF4H FP inh = inhibitors of RNA binding by human eIF4H; Q15056; eIF4H fluorescence polarization binding assay; inhibition, % at 35 µM; 290,000 tested, 0.94% active;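 further: calls also rest on retests at 20 µM and on dose response follow-up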
Efflux pump mplx = blocks antifungal efflux pumps in multiplex yeast assay. inhibition, % at 10 µM. S. cerevisiae Candida pump triplex, Nile Red efflux. 330,000 tested, 0.44% active;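 active means plate passing quality check with inhibition over a set limit, or well fluorescence over plate mean plus 4 SD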;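 further: Nile Red retained in pooled yeast measured as flow cytometry median fluorescence; 0% = buffer negative control and 100% = Enniatin B positive control; higher means more Nile Red kept so more efflux inhibition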
Yeast cmpd fluor = counter-screen for efflux pump inhibitors: compound fluorescence; shares compounds with Efflux pump mplx; 1,700 tested, 4% active; AID 588517; fluorescence ratio to DMSO, % at 10 µM; S. cerevisiae AD/pABC3, flow cytometry;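 active means fluorescence ratio to DMSO above its plate's cutoff, the plate mean ratio plus 5 SD, cut at about 210% in these data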;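 further: unstained yeast with no Nile Red so the signal is compound autofluorescence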
Mdr1 pump inh = Candida Mdr1 efflux pump inhibition; shares compounds with Efflux pump mplx; S. cerevisiae AD/CaMDR1, Nile Red efflux, flow cytometry; inhibition, % at 10 µM; 1,700 tested, 1% active; AID 588518; in the data active means inhibition above about 26%;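 further: 0% = DMSO vehicle and 100% = reference inhibitor; higher means more Nile Red retained so more efflux inhibition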
Cdr2 pump inh = Candida Cdr2 efflux pump inhibition; shares compounds with Efflux pump mplx; S. cerevisiae AD/CaCDR2, Nile Red retention, flow cytometry; Nile Red retention ratio vs DMSO, % at 10 µM; 1,700 tested, 4% active; AID 588520; in the data active means Nile Red retention ratio vs DMSO above about 190%;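 further: higher ratio means more blocking of Cdr2 efflux of the dye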
CaCdr1 efflux inh = Candida Cdr1 efflux pump inhibition; shares compounds with Efflux pump mplx; S. cerevisiae AD/CaCDR1, Nile Red efflux, flow cytometry; inhibition, % at 10 µM; 1,700 tested, 1% active; AID 588522;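 active means inhibition above the screen-wide mean plus twice its standard deviation, cut at about 32% in these data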
The depositor's hits bear a star. Sampled rows, rich in hits. Any-hit rate of the full collection: about 4.7%. Unless noted, how the calls were made is not given here.

What do the screens show for `O=S(=O)(Nc1ccccc1F)c1ccc(Cl)nc1`?
PABP1 MLLE inh: 2.9; Efflux pump mplx: 0.1

What do the screens show for `O=C1C(Cc2ccccc2)Nc2ncnc(N3CCN(c4ccccc4)CC3)c2N1Cc1ccc(Cl)cc1` (stereo not given)?
PABP1 MLLE inh: -17.0; ALR inh: 2.9; Efflux pump mplx: 103.9*; Yeast cmpd fluor: 104.5; Mdr1 pump inh: 108.6*; Cdr2 pump inh: 100.7; CaCdr1 efflux inh: 88.6*

How did Cc1c(C(=O)Nc2ccc3nc(N4CCOCC4)sc3c2)oc2ccccc12 do in these assays?
PABP1 MLLE inh: -19.4; ALR inh: -1.6; Efflux pump mplx: 0.8*; Yeast cmpd fluor: 109.0; Mdr1 pump inh: -0.1; Cdr2 pump inh: 110.3; CaCdr1 efflux inh: 0.1

Results for COc1ccc(-c2cc(C(F)(F)F)n3nc(C(=O)Nc4cc(C)on4)cc3n2)cc1OC ?
PABP polyA inh: -11.9; PABP1 MLLE inh: -4.1; ALR inh: -14.4; UBC9 SUMO inh: -0.7; eIF4H FP inh: 3.6; Efflux pump mplx: 0.4

What do the screens show for `C=CCCC(=O)N1C[C@H]2CON(C)[C@H]2C[C@H]1c1cccc(Oc2ccccc2)c1`?
PABP1 MLLE inh: 9.0

How did O=c1c2ccccc2nnn1Cc1ccccn1 do in these assays?
PABP polyA inh: -11.7; PABP1 MLLE inh: -5.5; ALR inh: -5.8; UBC9 SUMO inh: -10.2; eIF4H FP inh: -2.4; Efflux pump mplx: 8.2*; Yeast cmpd fluor: 99.8; Mdr1 pump inh: -0.4; Cdr2 pump inh: 97.7; CaCdr1 efflux inh: -0.1

How did CCCCCCCCCCC[N+](C)(C)CC/C=C1/c2ccccc2Sc2ccc(Cl)cc21 do in these assays?
PABP polyA inh: 19.2; PABP1 MLLE inh: 10.8; ALR inh: 1.0; UBC9 SUMO inh: -0.2; eIF4H FP inh: 23.9; Efflux pump mplx: 1.8*; Yeast cmpd fluor: 146.5; Mdr1 pump inh: 1.1; Cdr2 pump inh: 259.7*; CaCdr1 efflux inh: 0.4

Results for CCOc1cccc(-c2nc(C(N)=O)c3[nH]c(=O)n(-c4cccc(Cl)c4)c3n2)c1O ?
PABP polyA inh: -18.7; PABP1 MLLE inh: 1.0; ALR inh: 5.7; UBC9 SUMO inh: 10.7; eIF4H FP inh: -17.8; Efflux pump mplx: 0.1; Yeast cmpd fluor: 105.0; Mdr1 pump inh: 0.3; Cdr2 pump inh: 122.6; CaCdr1 efflux inh: 0.1

What do the screens show for `C=CCC1(CC=C)CC(Cc2cnccn2)N(C(=O)OC(C)(C)C)C1` (stereo not given)?
PABP1 MLLE inh: -17.6

What do the screens show for `O=C(COc1ccc(Br)cc1)Nc1nnc(C2CC2)s1`?
PABP1 MLLE inh: 13.8; ALR inh: 18.0; Efflux pump mplx: -0.1; Yeast cmpd fluor: 116.4; Mdr1 pump inh: -0.1; Cdr2 pump inh: 93.0; CaCdr1 efflux inh: 0.1

How did Cc1cccc(C)c1NC(=O)COC(=O)CCc1ccc(S(=O)(=O)N2CCCCC2)cc1 do in these assays?
PABP polyA inh: -14.8; PABP1 MLLE inh: -9.1; ALR inh: -10.1; UBC9 SUMO inh: -4.5; eIF4H FP inh: -14.5; Efflux pump mplx: 18.9*; Yeast cmpd fluor: 101.1; Mdr1 pump inh: -0.3; Cdr2 pump inh: 98.1; CaCdr1 efflux inh: 0.0

What do the screens show for `Cc1cccc(C(=O)NCC(=O)N2CCN(S(=O)(=O)c3cc(C)ccc3C)CC2)c1`?
PABP1 MLLE inh: 6.3; ALR inh: -5.2; Efflux pump mplx: -0.1

What do the screens show for `O=C1N[C@@H](Cc2ccccc2)C(=O)N2[C@H]1C[C@]1([C@]34C[C@H]5C(=O)N[C@@H](Cc6ccccc6)C(=O)N5[C@H]3N(S(=O)(=O)c3ccccc3)c3ccccc34)c3ccccc3N(S(=O)(=O)c3ccccc3)[C@H]21`?
PABP1 MLLE inh: -13.5; ALR inh: 1.3; Efflux pump mplx: 0.8*; Yeast cmpd fluor: 104.6; Mdr1 pump inh: 0.7; Cdr2 pump inh: 103.9; CaCdr1 efflux inh: 0.5

Results for COc1ccc(/C=C2\N=C3CCCCCN3C2=O)cc1OC ?
PABP polyA inh: 19.7; PABP1 MLLE inh: -4.3; ALR inh: -35.5; UBC9 SUMO inh: -33.5; eIF4H FP inh: -1.5; Efflux pump mplx: 0.1

What do the screens show for `CCOCCCNC(=O)C(Cc1ccccc1)NS(=O)(=O)c1ccc2c(c1)c(=O)n(C)c(=O)n2C` (stereo not given)?
PABP polyA inh: -3.9; PABP1 MLLE inh: -4.2; ALR inh: -1.1; UBC9 SUMO inh: 14.4; eIF4H FP inh: 8.9; Efflux pump mplx: 0.0

How did COc1ccc2cc(C(c3nnnn3C(C)(C)C)N3CCc4ccccc4C3)c(=O)[nH]c2c1 (stereo not given) do in these assays?
PABP polyA inh: 2.7; ALR inh: -2.7; UBC9 SUMO inh: 10.8; eIF4H FP inh: -4.1; Efflux pump mplx: -0.4

How did CSc1ccccc1NC(=O)c1cc(-c2ccc3c(c2)OCO3)on1 do in these assays?
PABP polyA inh: -10.0; PABP1 MLLE inh: 2.4; UBC9 SUMO inh: 8.4; eIF4H FP inh: 4.3; Efflux pump mplx: 1.6*; Yeast cmpd fluor: 89.3; Mdr1 pump inh: -0.1; Cdr2 pump inh: 105.1; CaCdr1 efflux inh: -0.2

What do the screens show for `COc1ccc(Nc2cc(Nc3cccc(OC)c3)ncn2)cc1`?
PABP polyA inh: -4.6; PABP1 MLLE inh: -20.5; UBC9 SUMO inh: 19.3; eIF4H FP inh: 9.8; Efflux pump mplx: 2.3

How did CCN(Cc1ccccc1)S(=O)(=O)c1ccc(S(=O)(=O)N2CCN(C)CC2)cc1 do in these assays?
PABP polyA inh: -11.7; PABP1 MLLE inh: -1.2; UBC9 SUMO inh: -1.6; eIF4H FP inh: -11.3; Efflux pump mplx: 0.1

How did COc1ccc(C(=O)Cc2nnc(C)s2)c(OC)c1 do in these assays?
PABP polyA inh: 1.2; PABP1 MLLE inh: 9.4; ALR inh: -2.7; UBC9 SUMO inh: 28.4; eIF4H FP inh: -5.6; Efflux pump mplx: 8.0*; Yeast cmpd fluor: 99.0; Mdr1 pump inh: -0.1; Cdr2 pump inh: 102.9; CaCdr1 efflux inh: -0.1

How did CCC(C)c1ccc(C(C)NC(=S)NC2CCCCC2)cc1 (stereo not given) do in these assays?
PABP polyA inh: 1.7; PABP1 MLLE inh: -68.9; ALR inh: 3.7; UBC9 SUMO inh: -14.5; eIF4H FP inh: -11.6; Efflux pump mplx: 1.5*; Yeast cmpd fluor: 98.6; Mdr1 pump inh: -0.2; Cdr2 pump inh: 95.1; CaCdr1 efflux inh: -0.1
